# Structures can show the parent of a compound that is named as a salt.
# Experiments:
# Assay in all cases: Euclidean distance of Cell Painting phenotypic profile (signed KS, 77 features) to DMSO centroid (dimensionless distance); 5 or 10 uM (library dependent); higher = stronger phenotypic change vs DMSO (phenoactivity)
# Settings in all cases: 48 h
# [1] = tested on: 786-O
# Procedure, shortened: (§1)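 At 10 or 5 uM, as set by the library, and 0.1% DMSO final, compounds were applied for 48 h to five cancer lines and one healthy fibroblast line. Stained cells were imaged confocally at 20X in 9 fields per well, and Harmony extracted 77 features scored as signed Kolmogorov-Smirnov statistics against vehicle wells on the same plate. Profiles underwent plate-position correction, correlation weighting and replicate averaging at the top dose. Phenoactivity is the Euclidean distance from each such profile to the median vehicle profile.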
# [2] = tested on: A549
# Procedure, shortened: as §1
# [3] = tested on: FB
# Procedure, shortened: as §1
# [4] = tested on: HEPG2
# Procedure, shortened: as §1
# [5] = tested on: OVCAR4
# Procedure, shortened: as §1
# [6] = tested on: DU145
# Procedure, shortened: as §1
SMILES,Euclidean distance [1],Euclidean distance [2],Euclidean distance [3],Euclidean distance [4],Euclidean distance [5],Euclidean distance [6]
C[C@@H]1C[C@H]2[C@@H]3CCC4=CC(=O)C=C[C@]4(C)[C@@]3(F)[C@@H](O)C[C@]2(C)[C@H]1C(=O)CO [Desoximetasone],1.28,2.05,1.89,0.967,2.03,
CCN(CC)C(=O)c1cccnc1 [Nikethamide],1.44,1.13,1.17,0.66,1.38,
CC[C@H](C)[C@H](N)C1=N[C@H](C(=O)N[C@@H](CC(C)C)C(=O)N[C@H](CCC(=O)[O-])C(=O)N[C@H](C(=O)N[C@H]2CCCCNC(=O)[C@H](CC(N)=O)NC(=O)[C@@H](CC(=O)[O-])NC(=O)[C@H](Cc3cnc[nH]3)NC(=O)[C@@H](Cc3ccccc3)NC(=O)[C@H]([C@@H](C)CC)NC(=O)[C@@H](CCCN)NC2=O)[C@@H](C)CC)CS1.[Zn+2] [Bacitracin Zinc],0.919,0.811,0.932,1.77,1.44,
C[C@@H]1CCC[C@H](C)N1NC(=O)c1ccc(Cl)c(S(N)(=O)=O)c1 [Clopamide],1.15,1.14,0.969,0.528,1.14,
Cc1cc(NC(=O)Nc2ccc(N(C)C)cc2)c2cc(F)cc(F)c2n1,0.716,1.16,0.943,,0.985,0.704
CC(C)[C@H]1C(=O)N[C@@H](CCCN=C(N)N)C(=O)NCC(=O)N[C@@H](CC(=O)O)C(=O)N[C@H](Cc2ccccc2)C(=O)N1C,4.91,2.03,1.25,4.74,2.44,
CC1(C)S[C@@H]2[C@H](NC(=O)[C@H](NC(=O)N3CCNC3=O)c3ccccc3)C(=O)N2[C@H]1C(=O)O [Azlocillin sodium salt],0.826,0.805,1.08,0.67,1.47,
C=C(NC(=O)C(=C)NC(=O)c1csc(C2=N[C@@H]3c4csc(n4)[C@H]4NC(=O)c5csc(n5)[C@H]([C@](C)(O)[C@@H](C)O)NC(=O)[C@H]5CSC(=N5)/C(=C/C)NC(=O)[C@H]([C@@H](C)O)NC(=O)c5csc(n5)[C@]3(CC2)NC(=O)[C@H](C)NC(=O)C(=C)NC(=O)[C@H](C)NC(=O)[C@H]([C@@H](C)CC)N[C@@H]2C=Cc3c([C@H](C)O)cc(nc3[C@H]2O)C(=O)O[C@@H]4C)n1)C(N)=O [Thiostrepton],4.46,2.6,4.95,4.36,2.62,
COC(=O)/C=C/C(=O)OC [Dimethyl Fumarate],1.01,1.07,0.598,1,1.15,
C=CC(=O)N1CC/C(=C\c2ccc(F)c([N+](=O)[O-])c2)C(=O)/C(=C/c2ccc(F)c([N+](=O)[O-])c2)C1,6.18,5.03,5.74,5.06,6.21,
Cc1ccc(C(=O)Nc2ccc(CN3CCN(C)CC3)c(C(F)(F)F)c2)cc1C#Cc1cnc2[nH]ncc2c1 [GZD824 Dimesylate],4.23,4.68,5.04,5.49,4.87,
Nc1ccc(S(=O)(=O)Nc2nccs2)cc1 [Sulfathiazole],0.815,0.811,0.62,0.824,0.818,
C[C@H](CSC(=O)c1ccccc1)C(=O)N1C[C@@H](Sc2ccccc2)C[C@H]1C(=O)O [Zofenopril calcium],0.845,0.393,0.787,0.559,0.93,
COc1ccc(CC(C)NCC(O)c2ccc(O)c(NC=O)c2)cc1 (stereo not given) [Formoterol Hemifumarate],1.29,0.672,0.886,1.15,1.94,
OCCOCCN1CCN(C2=Nc3ccccc3Sc3ccccc32)CC1 [Quetiapine],0.8,0.671,0.864,1.02,0.901,
CCCCCCCCCCCCc1ccc(S(=O)(=O)Nc2nncs2)cc1,1.69,1.57,1.16,,1.51,0.932
O=c1c(-c2ccc(O)cc2)coc2c([C@@H]3O[C@H](CO)[C@@H](O)[C@H](O)[C@H]3O)c(O)ccc12 [Puerarin],0.929,0.728,0.661,0.584,1.35,
COC(=O)OCOc1c2n(ccc1=O)N([C@@H]1c3ccccc3SCc3c1ccc(F)c3F)[C@@H]1COCCN1C2=O [Baloxavir marboxil],0.818,1.3,1.58,0.558,0.843,

SMILES,Euclidean distance [1],Euclidean distance [2],Euclidean distance [3],Euclidean distance [4],Euclidean distance [5],Euclidean distance [6]
CC(C)(C)[C@@H]1NC(=O)O[C@@H]2CCC[C@H]2OC/C=C/C(F)(F)c2nc3ccccc3nc2O[C@@H]2C[C@@H](C(=O)N[C@]3(C(=O)NS(=O)(=O)C4(C)CC4)C[C@H]3C(F)F)N(C2)C1=O [Glecaprevir],1.01,1.22,0.806,0.687,0.812,
C(=C\c1ccccc1)/CN1CCN(C(c2ccccc2)c2ccccc2)CC1 [Cinnarizine],0.758,1.16,1.01,0.713,1.63,
Cc1c(C)c2c(c(C)c1O)CCC(C)(COc1ccc(CC3SC(=O)NC3=O)cc1)O2 (stereo not given) [Troglitazone (CS-045)],1.4,1.51,0.893,0.876,1.2,
COc1cc2ccc(=O)oc2cc1O [Scopoletin],1.25,0.713,0.934,0.82,1.3,
CC(C)n1c(/C=C/C(O)CC(O)CC(=O)O)c(-c2ccc(F)cc2)c2ccccc21 (stereo not given) [Fluvastatin Sodium],3.02,2.4,3.84,1.86,2.29,
CCOC(=O)N[C@@H]1CC[C@@H]2[C@@H](C1)C[C@H]1C(=O)O[C@H](C)[C@H]1[C@H]2/C=C/c1ccc(-c2cccc(F)c2)cn1 [Vorapaxar],1.81,1.29,2.37,1.49,1.31,
CC(C)Oc1ccc(-c2nn([C@@H](C)c3oc4ccc(F)cc4c(=O)c3-c3cccc(F)c3)c3ncnc(N)c23)cc1F [umbralisib (TGR-1202)],1.11,1.14,1.9,1.81,0.974,
COC(=O)CCc1ccc(OCC(O)CNC(C)C)cc1 (stereo not given) [Esmolol HCl],0.978,0.415,0.525,0.386,1.12,
CCC(=O)NCC[C@@H]1CCc2ccc3c(c21)CCO3 [Ramelteon],1.15,0.978,0.887,1.02,1.07,
"CC1CCC(C(C)C)C(O)C1 (single isomer, unassigned; (-)) [(-)-Menthol]",0.7,0.703,0.797,0.699,0.955,
Nc1nc(N)nc(-c2cc(Cl)ccc2Cl)n1 [Irsogladine],1.09,1.05,0.809,0.613,1.41,
O=C1c2ccccc2C(=O)C1c1ccccc1 [Phenindione],0.966,1.04,1.16,0.74,1.1,
NS(=O)(=O)c1cc2c(cc1Cl)NC(C(Cl)Cl)NS2(=O)=O (stereo not given) [Trichlormethiazide],1.14,0.794,0.859,0.531,0.98,
CC[C@H](C)[C@H](N)C1=N[C@H](C(=O)N[C@@H](CC(C)C)C(=O)N[C@H](CCC(=O)O)C(=O)N[C@H](C(=O)N[C@H]2CCCCNC(=O)[C@H](CC(N)=O)NC(=O)[C@@H](CC(=O)O)NC(=O)[C@H](Cc3cnc[nH]3)NC(=O)[C@@H](Cc3ccccc3)NC(=O)[C@H]([C@@H](C)CC)NC(=O)[C@@H](CCCN)NC2=O)[C@@H](C)CC)CS1 [Bacitracin],1.65,1.13,0.901,0.726,1.22,
Oc1ncnc2[nH]ncc12 [Allopurinol],1.04,0.955,1.01,0.506,1.21,
NCCCC(N)(C(=O)O)C(F)F (stereo not given) [Eflornithine hydrochloride hydrate],1.45,1.26,1.21,0.792,1.43,
CC1(C)S[C@@H]2[C@H](NC(=O)C(C(=O)O)c3ccccc3)C(=O)N2[C@H]1C(=O)O (stereo not given in full) [Carbenicillin disodium],1.39,1.07,0.969,0.836,1.76,
